Data on 40 molecules can be found in PubChem BioAssay (EPA / NIEHS).

The AC50 is the midpoint of the concentration-response curve, whichever way the signal moves.

The source made the active and inactive calls. Rule for the calls: active = hit-call score of the fitted dose curve at least 0.9, where 1 is the maximum; inactive = score below 0.9.

Read-out in this experiment: Bcl-2 (BAX) gene, BAX (gene 581)
Description: LTEA_HepaRG_BAX: Life Technologies and Expression Analysis (LTEA) Assay for Bcl-2 (BAX) gene using HepaRG (AID 2283470). The following applies: mRNA level, 48 h; actives raise or lower the signal. The method, then:
LTEA_HepaRG is a cell based, multiplexed-readout assay that uses HepaRG, a human liver cell line, with measurements taken at 48 hours after chemical dosing on a 96-well plate.LTEA_HepaRG_BAX is one of 102 assay component(s) measured in the LTEA HepaRG cell culture assay. It is a marker of Cell proliferation, survival, death.Data from the assay component LTEA_HepaRG_BAX was analyzed into 1 endpoint. This assay endpoint, LTEA_HepaRG_BAX, was analyzed with bidirectional fitting relative to DMSO as the negative control and baseline of activity. Using a type of inducible reporter, measures of mRNA induction for gain or loss-of-signal activity can be used to understand regulation of transcription factor activity. To generalize the intended target to other relatable targets, this assay endpoint is annotated to the cell cycle intended target family, where the subfamily is Cell proliferation, survival, death.
A total of 1060 chemcials from the ToxCast library were tested in eight-point concentration-response experiments. Cell culture and cytotoxicity assays were conducted at Thermo Fisher Scientific's Custom Services facility (Madison, WI). A single lot of human HepaRG cells (Thermo Fisher Scientific, Frederick, MD) was used for the cell culture experiments. 96-well format collagen type I coated plates of human HepaRG cells were prepared using established methods. Briefly, cryopreserved HepaRG cells were thawed, plated at a density of approximately 100,000 cells/well in HepaRG Thaw, Plate, and General Purpose media (HPRG770, Thermo Fisher Scientific), and incubated for 48 hours. 0.5% DMSO was selected as vehicle control to balance the requisite need of DMSO in HepaRG cultures to maintain differentiation (for example, baseline metabolism, proportions of hepatocytes vs. cholangiocytes), while enabling further hepatic receptor pathway activation (for example, PXR and CAR) in response to chemical exposure. 48 hours after plating, the culture medium was replaced with HepaRG Serum-Free Incudtion Media. Cells were exposed to each test chemical in duplicate and maintained in CO2 incubators for another 48 hours. Chemical plates were thawed to room temperature and 200x concentrations of treatment groups were prepared. 8-point conentration-reponse curves were made with the highest exposure at 100 uM, followed by half-log dilutions, all in 0.5% DMSO. Each test plate contained variouse controls, induction positive controls (1mM phenobarbital), cytotoxicity positive controls ([…] aflatoxin B1), vehicle controls (0.5% DMSO), and total lysis controls (0.5% DMSO). Cell morphology images were taken using an Essen IncuCyte FLR automated microscope, with six 96-well plates imaged in about 24 minutes. Images were captured and exported and JPEG files. Spent culture media was transfered to black-well plates for the LDH assay, and remaining media was sorted at -80 C for later use. Cells were treated with RLT buffer and frozen until shipped for gene expression analysis. Total RNA was isolated from the cell suspension in 75 uL of Buffer RLT (Qiagen, Germantown, MD 20874) by Quintiles/Expression Analysis (Durham, NC) using a custom isolation procedure. Total RNA from each plate well was transferred to a preamplification plate. Fluidigm's 96.96 Dynamic ArrayTM (Fluidigm, Amsterdam, the Netherlands) technology was used for gene expression analyses by quantitative reverse transcription polymerase chain reaction (qRT-PCR, performed by Quintiles/Expression Analysis, Durham, NC)89. Standard TaqManTM Assays (Applied Biosystems/ThermoFisher Scientific, Foster City, CA) were used to assess the expression of 93 genes selected based on their selectivity and sensitivity to important hepatic receptors known to be modulated by environmental chemicals; importance in human hepatocyte functionality; and hepatotoxicity. […]
On to `CO[C@@H]1[C@H](OC(=O)NC(=O)CCl)CC[C@]2(CO2)[C@H]1[C@@]1(C)O[C@@H]1CC=C(C)C`, for which the molecule was classed as inactive.

Regarding `O=[N+]([O-])c1ccc(Oc2ccc(Cl)cc2Cl)cc1`, the molecule was classed as inactive.

Take `CCN(CC)CCO`: the outcome was inactive.

For the molecule `CCC12COCN1COC2`, the result was inactive.

`CCCCCCCCn1sccc1=O`: the call was inactive.

In the case of `CCOc1cccc(C2(N3CCN(c4ccccc4)CC3)CCC(C)CC2)c1` (stereo not given), the outcome was inactive.

With `Cc1cc(N=Nc2ccccc2C)ccc1N`, the half-maximal activity concentration (AC50) was 1990 nM (active).

On to `CC(C)(OOC(C)(C)c1ccccc1)c1ccccc1`, for which the molecule was classed as inactive.

For `Cn1cc(-c2ccccc2)c(=O)c(-c2cccc(C(F)(F)F)c2)c1`, the outcome was inactive.

`Clc1ccc(C(c2ccc(Cl)cc2)C(Cl)(Cl)Cl)cc1`: the outcome was inactive.

Take `CCCCCCCCCCCCCN1CC(C)OC(C)C1` (stereo not given): the call was inactive.

With `Clc1ccc(Cl)c(Cl)c1`, the result was inactive.

Turning to `c1ccc(NNc2ccccc2)cc1`, the molecule was called inactive.

Regarding `CCCCC(CC)COC(=O)c1ccc(C(=O)OCC(CC)CCCC)c(C(=O)OCC(CC)CCCC)c1` (stereo not given), the call was inactive.

Take `COC(=O)Nc1nc2ccccc2[nH]1`: the molecule was classed as inactive.

For `OCCCl`, the outcome was inactive.

`Cc1ccc(N)c(N)c1`: the call was inactive.

For the molecule `CC(C)(C)C(O)(CCc1ccc(Cl)cc1)Cn1cncn1` (stereo not given), the outcome was inactive.

Take `Clc1ccc(C(c2ccc(Cl)cc2)C(Cl)Cl)cc1`: the result was inactive.

For `C=CCc1ccc2c(c1)OCO2`, the call was inactive.

Take `O=Cc1ccco1`: the outcome was inactive.

With `CCC(C)c1ccc(O)cc1` (stereo not given), the molecule was called inactive.

Regarding `Cc1ccc(N)cc1`, the result was inactive.

As for `Cc1ccc(N=C=O)cc1N=C=O`, the outcome was inactive.

With `ClC1=C(Cl)[C@]2(Cl)[C@H]3[C@H]([C@@H]4C=C[C@H]3C4)[C@@]1(Cl)C2(Cl)Cl`, the result was inactive.

For the molecule `COC(=O)c1ccccc1N`, the molecule was called inactive.

For `CCN(CC)N=O`, the outcome was inactive.

Regarding `COP(=S)(OC)SCN1C(=O)c2ccccc2C1=O`, the outcome was inactive.

Consider `c1ccc2c(c1)-c1cccc3cccc-2c13`, for which the outcome was inactive.

Consider `Nc1ccc([N+](=O)[O-])cc1`, for which the outcome was inactive.

On to `CCCSC(=O)N(CCC)CCC`, for which the result was inactive.

Take `CC(C)COC(=O)c1ccccc1C(=O)OCC(C)C`: the molecule was called inactive.

Regarding `CC(C)(O)c1cnn2c(-c3ccc(F)c(-c4c(F)cccc4C#N)c3)cnc2n1`, the result was inactive.

Regarding `CC(C)(C)OOC(=O)c1ccccc1`, the result was inactive.

`O=[N+]([O-])C(Br)(CO)CO`: the call was inactive.

In the case of `CCCCOC(=O)c1ccccc1C(=O)OCc1ccccc1`, the call was inactive.

In the case of `O=C(Nc1ccccc1)c1ccccc1I`, the outcome was inactive.

Consider `CCCCCOC(=O)c1ccccc1C(=O)OCCCCC`, for which the result was inactive.

On to `CN(C)[C@@H]1C(=O)C(C(N)=O)=C(O)[C@@]2(O)C(=O)C3=C(O)c4c(O)cccc4[C@@](C)(O)[C@H]3C[C@@H]12`, for which the call was inactive.

As to `CC(O)CCO` (stereo not given), the result was inactive.
